Several values for one entry are separate records, joined by “and”; a condition that tells them apart may be missing. Identical values can stand only once. Results filed as inconclusive are left out. Activity calls are given as the source filed them. Unless noted, the call rests on the fitted dose curve; in most records, active means well fitted curve in the direction sought with a large enough effect in the repeat runs; inconclusive means weak or mixed curves; inactive means no such curve, though single readings can be large; an effect the other way counts as inactive or inconclusive.

Assay [1] has as its target Peroxisome proliferator-activated receptor delta (Homo sapiens) (UniProt Q03181). Nature of the assay: qHTS assay to identify small molecule antagonists of the peroxisome proliferator-activated receptor delta (PPARd) signaling pathway (AID 743215; active means well fitted inhibition curve with a large enough effect in the signal ratio in the repeat runs, not every such curve was filed as active; the % refers to the signal ratio;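 further: cells stimulated with agonist L165041 at 300 nM final during compound exposure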; further: potency means the concentration at half of the fitted maximal effect). In outline:
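Here, a reporter line (HEK293H, beta-lactamase under a UAS) measures PPARd signaling. Compounds are tested against agonist L165041 at 300 nM final concentration over 17 h at 37 C, with fluorescence read after substrate.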

Assay [2] concerns the target Bile acid receptor (Homo sapiens) (UniProt Q96RI1). The assay is described as follows: qHTS assay to identify small molecule agonists of the farnesoid-X-receptor (FXR) signaling pathway (AID 743220; active means well fitted activation curve with a large enough effect in the signal ratio in the repeat runs, not every such curve was filed as active; the % refers to the signal ratio). In outline: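 FXR-UAS-bla HEK 293T cells carrying a UAS-driven beta-lactamase reporter were plated for 5 h at 37C/5% CO2, then exposed to DMSO-dissolved Tox21 10K compounds for 16 h at 37C. A LiveBLAzer B/G FRET substrate was loaded for 2 h at room temperature before fluorescence reading.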
On the technique in general: qHTS replaces the single test concentration by a dilution series.

Assay [3] can be described thus: qHTS assay to identify small molecule antagonists of the farnesoid-X-receptor (FXR) signaling pathway - cell viability counter screen (AID 743221; active means well fitted cell-killing curve with a large enough effect in the repeat runs, not every such curve was filed as active; further: nearly all actives have a fitted effect of over 50% in size; further: potency means the concentration at half of the fitted maximal effect). In outline: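 After a 5 h settling period, FXR-bla HEK 293T cells receive compound and chenodeoxycholic acid (50 uM final) and incubate 16 h at 37 C; CellTiter-Glo luminescence, read after 30 min at room temperature, reports cell viability.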

A short description of assay [4]: qHTS assay to identify small molecule agonists of the vitamin D receptor (VDR) signaling pathway - cell viability counter screen (AID 743224). Further: nearly all actives have a fitted effect of over 50% in size. Further: potency means the concentration at half of the fitted maximal effect. In a few lines: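 CellTiter-Glo viability readout on VDR-bla cells, measured after 16 h of compound treatment at 37C in the same wells.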
A short description of assay [5]: qHTS assay to identify small molecule agonists of the NFkB signaling pathway - cell viability counter screen (AID 1159515; calls by dose curve; further: nearly all actives have a fitted effect of over 55% in size; further: potency means the concentration at half of the fitted maximal effect). In a few lines: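 Tox21 library compounds were tested for cytotoxicity against NFkB-bla ME-180 cells during a 5 hr exposure at 37 C. CellTiter-Glo luminescence served as the viability read-out.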
Assay [6] in a line: qHTS assay to identify small molecule antagonists of the retinoid-related orphan receptor gamma (ROR-gamma) signaling pathway - cell viability counter screen (AID 1159520). Further: nearly all actives have a fitted effect of over 50% in size. Further: potency means the concentration at half of the fitted maximal effect. In outline:
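Tet-on ROR gamma CHO cells (1,000/well) were plated 4 hr, given compounds in DMSO for 2 hr at 37 C, then induced with 1 uM final doxycycline for 16 hr. Viability was read as ATP by CellTiter-Glo luminescence after 30 min.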

Assay [7] in a line: qHTS assay to identify small molecule agonists of the AP-1 signaling pathway - cell viability counter screen (AID 1159525; calls by dose curve; further: nearly all actives have a fitted effect of over 55% in size; further: potency means the concentration at half of the fitted maximal effect). In a few lines: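 Each titration point was normalised to DMSO and tetra n-octyl ammonium bromide controls. The read was Cell Titer Glo luminescence after 30 min at RT, following 5 h compound exposure of ME-180 AP-1-bla cells at 37 °C.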
The nature of assay [8]: qHTS assay to identify small molecule agonists of the AP-1 signaling pathway (AID 1159526; calls by dose curve; further: potency means the concentration at half of the fitted maximal effect).
The target of assay [9] is Peroxisome proliferator-activated receptor delta (Homo sapiens) (UniProt Q03181). Nature of the assay: qHTS assay to identify small molecule agonists of the peroxisome proliferator-activated receptor delta (PPARd) signaling pathway (AID 743212; calls by dose curve;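 further: HEK293H cells with PPARd UAS beta-lactamase reporter GeneBLAzer system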). In a few lines: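 Beta-lactamase reporter read by fluorescence (LiveBLAzer B/G FRET, 2 h, room temperature). Test agents, in DMSO, incubated at 37 C with PPARd-bla HEK293H cells.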
Peroxisome proliferator-activated receptor delta (Homo sapiens), sequence (Q03181 whole entry, looked up): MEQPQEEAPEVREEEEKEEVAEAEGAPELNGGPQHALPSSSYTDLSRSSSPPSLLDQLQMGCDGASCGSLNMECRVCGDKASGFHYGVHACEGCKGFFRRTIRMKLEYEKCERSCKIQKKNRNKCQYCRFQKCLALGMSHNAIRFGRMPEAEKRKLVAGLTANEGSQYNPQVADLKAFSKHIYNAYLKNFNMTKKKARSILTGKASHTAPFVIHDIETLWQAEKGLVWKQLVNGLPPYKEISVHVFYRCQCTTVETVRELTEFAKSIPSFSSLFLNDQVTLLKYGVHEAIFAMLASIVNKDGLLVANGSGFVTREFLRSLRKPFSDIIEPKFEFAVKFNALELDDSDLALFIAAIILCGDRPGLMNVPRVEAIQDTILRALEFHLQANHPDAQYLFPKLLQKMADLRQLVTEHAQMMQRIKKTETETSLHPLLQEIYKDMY

The nature of assay [10]: qHTS assay to identify small molecule antagonists of the peroxisome proliferator-activated receptor delta (PPARd) signaling pathway - cell viability counter screen (AID 743213). Further: nearly all actives have a fitted effect of over 50% in size. Further: potency means the concentration at half of the fitted maximal effect. In outline:
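Luminescence from CellTiter-Glo, added after the bla read and incubated 30 min at room temperature, gives viability of HEK293H PPARd-bla cells exposed to compounds for 17 h at 37 C with 300 nM L165041.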

Assay [11] can be described thus: qHTS assay to identify small molecule agonists of the farnesoid-X-receptor (FXR) signaling pathway - cell viability counter screen (AID 743218). Further: nearly all actives have a fitted effect of over 45% in size. Further: potency means the concentration at half of the fitted maximal effect. In outline: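 Quantitative HTS counter screen measuring ATP-based viability via CellTiter-Glo luminescence in HEK 293T cells carrying a UAS-driven beta-lactamase reporter, after 16 h compound exposure at 37 C.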
The target of assay [12] is Vitamin D3 receptor (Homo sapiens) (UniProt P11473). Nature of the assay: qHTS assay to identify small molecule agonists of the vitamin D receptor (VDR) signaling pathway (AID 743222; calls by dose curve). In outline: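 Tox21 cell reporter format: VDR-bla line, 16 h compound exposure in 5% CO2 at 37C, then fluorescence intensity after 2 h with LiveBLAzer B/G FRET substrate.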
Vitamin D3 receptor (Homo sapiens), sequence (P11473 whole entry, looked up): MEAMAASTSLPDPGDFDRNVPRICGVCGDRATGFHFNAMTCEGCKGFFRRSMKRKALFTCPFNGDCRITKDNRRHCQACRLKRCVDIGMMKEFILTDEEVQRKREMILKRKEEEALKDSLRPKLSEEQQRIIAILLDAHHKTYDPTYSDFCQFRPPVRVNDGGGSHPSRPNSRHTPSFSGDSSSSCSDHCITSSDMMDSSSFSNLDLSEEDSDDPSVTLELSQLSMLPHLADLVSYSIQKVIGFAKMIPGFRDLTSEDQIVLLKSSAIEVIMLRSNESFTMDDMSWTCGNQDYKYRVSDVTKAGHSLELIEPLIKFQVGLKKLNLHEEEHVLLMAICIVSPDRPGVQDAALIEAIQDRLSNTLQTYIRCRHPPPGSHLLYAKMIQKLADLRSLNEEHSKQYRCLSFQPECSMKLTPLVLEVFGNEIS
Assay [13] can be described thus: qHTS assay to identify small molecule antagonists of the vitamin D receptor (VDR) signaling pathway - cell viability counter screen (AID 743225). Further: nearly all actives have a fitted effect of over 50% in size. Further: potency means the concentration at half of the fitted maximal effect. In outline: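 Parallel cytotoxicity test: VDR-UAS-bla HEK 293T, 3 nM (final) 1-alpha,25-dihydroxyvitamin D3 with test compound, 16 h, 37C. Endpoint is CellTiter-Glo luminescence in the same wells.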
The target of assay [14] is Nuclear receptor ROR-gamma (Homo sapiens) (UniProt P51449). The assay is described as follows: qHTS assay to identify small molecule antagonists of the retinoid-related orphan receptor gamma (ROR-gamma) signaling pathway (AID 1159521; further: nearly all actives have a fitted effect of over 50% in size; further: potency means the concentration at half of the fitted maximal effect). In outline:
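Decreased RORE-driven luciferase luminescence indicates antagonism. Tet-on RORγ CHO cells received compound, then 1 uM final doxycycline 2 h later; signal read after 16 h incubation.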

A short description of assay [15]: qHTS assay to identify small molecule agonists of the peroxisome proliferator-activated receptor delta (PPARd) signaling pathway - cell viability counter screen (AID 743211). Further: nearly all actives have a fitted effect of over 55% in size. Further: potency means the concentration at half of the fitted maximal effect. In a few lines: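 qHTS cell viability: PPARd-bla HEK293H; 17 h cpd, 37C; CellTiter-Glo, luminescence at 30 min RT.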
Assay [16] deals with Bile acid receptor (Homo sapiens) (UniProt Q96RI1). The assay is described as follows: qHTS assay to identify small molecule antagonists of the farnesoid-X-receptor (FXR) signaling pathway (AID 743217; active means well fitted inhibition curve with a large enough effect in the signal ratio in the repeat runs, not every such curve was filed as active; the % refers to the signal ratio). In outline:
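Test compounds are pin-transferred onto FXR-bla HEK 293T cells, then chenodeoxycholic acid is added at 50 uM final. After 16 h at 37 °C, LiveBLAzer B/G substrate is applied for 2 h at room temperature and fluorescence read.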

Assay [17] concerns the target Vitamin D3 receptor (Homo sapiens) (UniProt P11473). The assay is described as follows: qHTS assay to identify small molecule antagonists of the vitamin D receptor (VDR) signaling pathway (AID 743223; active means well fitted inhibition curve with a large enough effect in the signal ratio in the repeat runs, not every such curve was filed as active; the % refers to the signal ratio; further: potency means the concentration at half of the fitted maximal effect). In outline: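 Reporter line VDR-bla; stimulus 1alpha,25-(OH)2 vitamin D3, 3 nM final; compound co-addition, 16 h 37C/5% CO2; LiveBLAzer B/G substrate 2 h RT; fluorescence intensity.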

Assay [18] in a line: qHTS assay to identify small molecule agonists of the endoplasmic reticulum stress response signaling pathway (AID 1159516; active means well fitted activation curve with a large enough effect in the signal ratio in the repeat runs, not every such curve was filed as active; the % refers to the signal ratio). In outline:
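Fluorescence at 460 and 530 nm (405 nm excitation) reports beta-lactamase from an ER stress response element in HeLa cells treated 5 hr at 37 C.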

The nature of assay [19]: qHTS assay to identify small molecule agonists of the endoplasmic reticulum stress response signaling pathway - cell viability counter screen (AID 1159517; calls by dose curve; further: nearly all actives have a fitted effect of over 50% in size; further: potency means the concentration at half of the fitted maximal effect). In outline:
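Cytotoxicity of test compounds toward ESRE-bla HeLa cells was assessed after 5 hr exposure. The luminescent CellTiter-Glo signal was measured 30 min after reagent addition.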

Assay [20] concerns the target Retinoic acid receptor RXR-alpha (Homo sapiens) (UniProt P19793). The assay is described as follows: qHTS assay to identify small molecule agonists of the RXR signaling pathway (AID 1159527; calls by dose curve; further: nearly all actives have a fitted effect of over 35% in size). In a few lines: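 16 hr incubation of compound-treated RXR-alpha-UAS-bla HEK 293T cells (2% charcoal-stripped FBS, 37 C) preceded a 2 hr room-temperature LiveBLAzer FRET substrate step and blue/green fluorescence measurement.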

Bile acid receptor (Homo sapiens), sequence (Q96RI1 whole entry, looked up): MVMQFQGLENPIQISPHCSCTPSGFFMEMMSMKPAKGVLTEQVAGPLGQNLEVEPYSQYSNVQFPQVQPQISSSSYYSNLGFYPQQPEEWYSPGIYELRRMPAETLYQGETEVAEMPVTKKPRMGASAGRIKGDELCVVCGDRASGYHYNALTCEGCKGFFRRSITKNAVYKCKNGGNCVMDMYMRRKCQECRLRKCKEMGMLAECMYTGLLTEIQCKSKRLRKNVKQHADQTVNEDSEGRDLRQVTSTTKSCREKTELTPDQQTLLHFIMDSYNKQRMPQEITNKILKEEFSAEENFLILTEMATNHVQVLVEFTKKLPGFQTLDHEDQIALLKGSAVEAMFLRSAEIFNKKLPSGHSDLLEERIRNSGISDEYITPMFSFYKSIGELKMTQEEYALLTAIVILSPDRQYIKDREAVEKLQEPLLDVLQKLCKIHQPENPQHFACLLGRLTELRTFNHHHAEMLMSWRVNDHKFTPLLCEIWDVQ
Retinoic acid receptor RXR-alpha (Homo sapiens), sequence (P19793 whole entry, looked up): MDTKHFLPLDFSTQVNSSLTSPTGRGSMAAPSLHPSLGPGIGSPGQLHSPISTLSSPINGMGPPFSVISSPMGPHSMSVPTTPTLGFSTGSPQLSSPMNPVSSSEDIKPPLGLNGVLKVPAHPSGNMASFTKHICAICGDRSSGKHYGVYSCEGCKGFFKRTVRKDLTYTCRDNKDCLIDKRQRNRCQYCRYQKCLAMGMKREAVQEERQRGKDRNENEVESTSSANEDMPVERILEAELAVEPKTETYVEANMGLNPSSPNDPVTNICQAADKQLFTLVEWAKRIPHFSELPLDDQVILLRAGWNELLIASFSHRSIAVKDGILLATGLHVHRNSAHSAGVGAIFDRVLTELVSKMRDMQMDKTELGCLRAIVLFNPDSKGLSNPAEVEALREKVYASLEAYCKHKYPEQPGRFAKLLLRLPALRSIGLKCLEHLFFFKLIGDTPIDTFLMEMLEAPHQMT

On to `Oc1ccc(C(=C(Cl)Cl)c2ccc(O)cc2)cc1`, for which the Potency is 19.5 µM (active) in assay [1] and 48.9 µM (active) in assay [4]. In addition, in assay [2], the result was inactive. For the same molecule, the Potency entry in [3], in [5], in assay [6], in assay [7] and in assay [8] was “inactive” throughout.
On to `CCc1nn(C)c(C(=O)NCc2ccc(C(C)(C)C)cc2)c1Cl`, for which the Potency result in assay [9] and in [12] was “inactive” each time. The Potency was 43.6 µM (active) in assay [10]; 49 µM (active) in [11]; 27.5 µM (active) in assay [4]; 38.9 µM (active) in assay [13]; 54.9 µM (active) in [5]; 0.545 µM (active) in [14]. Further, the Potency in assay [7] was 54.9 µM (active). For the same molecule, the molecule was classed as inactive in assay [2].
Turning to `N#CSCSC#N`, the Potency is 50.1 µM (active) and 43.2 µM (active) in assay [15]; 44.6 µM (active) and 48.5 µM (active) in assay [10]; 15.8 µM (active) and 17.2 µM (active) in [4]; 50.1 µM (active) and 34.3 µM (active) in assay [13]; 25.1 µM (active) in assay [5]; 15.7 µM (active) and 4.28 µM (active) in assay [6]. Further, the Potency in assay [14] is 12.1 µM (active); in assay [7] it was 25.1 µM (active) and 21.7 µM (active). In addition, the Potency entry in [11] and in assay [12] was “inactive” each time. In addition, the molecule was classed as inactive in assay [2].
With `CN(C)c1ccc(N=Nc2ccccc2)cc1`, the Potency entry in assay [9], in assay [10], in [1], in [16], in assay [11] and in assay [3] was “inactive” each time. In addition, the Potency entry in assay [17], in assay [4], in assay [13], in [5], in assay [6] and in [14] was “inactive” each time. Besides, the Potency result in assay [7] and in assay [8] was “inactive” throughout. In addition, in assay [2], the molecule was called inactive.
Consider `CC[C@H](C)[C@H]1O[C@]2(C=C[C@@H]1C)C[C@@H]1C[C@@H](C/C=C(\C)[C@@H](O[C@H]3C[C@H](OC)[C@@H](O[C@H]4C[C@H](OC)[C@@H](O)[C@H](C)O4)[C@H](C)O3)[C@@H](C)/C=C/C=C3\CO[C@@H]4[C@H](O)C(C)=C[C@@H](C(=O)O1)[C@]34O)O2`, for which the Potency in assay [15] is 11.5 µM (active); in assay [10], 9.15 µM (active); in assay [11], 12.9 µM (active); in [3], 12.9 µM (active); in [4] it was 7.27 µM (active); in [13], 11.5 µM (active). Further, the Potency is 28.9 µM (active) in assay [5], 25.6 µM (active) in assay [6] and 23 µM (active) in assay [7].
For the molecule `NNC(=O)c1ccccc1`, the Potency entry in [15], in assay [9], in [10], in assay [1], in assay [11] and in [3] was “inactive” throughout. Further, the Potency entry in assay [13], in assay [18], in assay [19], in [6], in assay [14] and in assay [7] was “inactive” each time. Moreover, in assay [8], the Potency result was “inactive”. Also, the molecule was classed as inactive in [20].
Regarding `C[C@]12CC[C@H]3[C@@H](CCC4=CC(=O)CC[C@@]43C)[C@@H]1CC[C@@H]2O`, the Potency entry in assay [15], in [10], in [3], in assay [4], in [13] and in [18] was “inactive” each time. Further, the Potency result in [19], in [6] and in assay [7] was “inactive” throughout.
Turning to `CCCN(CCC)CCc1c[nH]c2ccccc12`, the Potency result in assay [9], in [10], in assay [1], in assay [16], in assay [11] and in assay [3] was “inactive” each time. The Potency result in assay [12], in [17], in assay [4], in assay [13], in [18] and in assay [19] was “inactive” each time. Besides, the Potency result in assay [6] and in assay [7] was “inactive” throughout. Also, the Potency in assay [8] is 43.1 µM (active).
Turning to `Oc1ccc(C2(c3ccc(O)cc3)c3ccccc3-c3ccccc32)cc1`, the Potency in assay [15] is 43.6 µM (active); in [10], 13.8 µM (active); in [1] it was 11 µM (active); in assay [11] it was 54.9 µM (active); in assay [5], 54.9 µM (active). Moreover, the Potency result in assay [12] was “inactive”.
For `c1ccc2c(c1)OCC(C1=NCCN1)O2` (stereo unspecified), the Potency is 23.7 µM (active) in assay [1], 16.9 µM (active) in assay [17] and 23.7 µM (active) in [14]. Further, the Potency result in assay [12], in [4], in assay [13], in assay [18], in [19] and in [6] was “inactive” each time. Moreover, the Potency result in assay [7] and in assay [8] was “inactive” each time.
`O=c1[nH]c2ccccc2n1CCCN1CCC(n2c(=O)[nH]c3cc(Cl)ccc32)CC1`: the Potency result in assay [3], in assay [4], in assay [13], in [18], in assay [19] and in assay [6] was “inactive” in each case. The Potency entry in assay [7] is “inactive”.
In the case of `CN(C)CCc1c[nH]c2ccc(O)cc12`, the Potency entry in assay [9], in [10], in [1], in assay [16], in assay [11] and in [3] was “inactive” throughout. Also, the Potency result in [12], in [17], in [13], in assay [18], in [19] and in [6] was “inactive” in each case. Further, the Potency result in [14], in assay [7] and in assay [8] was “inactive” throughout.
Consider `O=c1[nH]c2ccccc2n1C1CCN(CCCC(c2ccc(F)cc2)c2ccc(F)cc2)CC1`, for which the Potency in assay [15] was 24.5 µM (active) and 29.8 µM (active); in assay [10] it was 21.9 µM (active) and 29.8 µM (active); in assay [11], 21.9 µM (active); in assay [4], 21.9 µM (active); in [13], 24.5 µM (active); in assay [19] it was 49 µM (active) and 23.9 µM (active). In addition, the Potency was 24.3 µM (active) and 29.8 µM (active) in [6]; 19.3 µM (active) and 23.7 µM (active) in assay [14]; 19.5 µM (active) in assay [7]. Besides, the outcome in [2] was inactive. Also, the Potency result in assay [18] is “inactive”.

These data come from PubChem BioAssay (Tox21).
